Rows were chosen to be rich in hits. Some 4.6% of all compounds tested hit in one or more screens of this group.
Wee1 stabilizer = blocks degradation of human Wee1 kinase; P30291; HeLa Luc-Wee1K328M stability, luciferase luminescence; 100% = proteasome inhibitor MG132 effect; reporter increase, % at 5 µM; 1.2% of 220,000 active;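 active = activation above the mean of all tested compounds plus 3 SD, set per screening run, cut at about 8.8% in these data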;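 note: cells exposed to compound for 20 h before luminescence read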
hcDAF-12 act = H. contortus DAF-12 activation, primary screen | activation, % at 6.8 µM | 1.4% of 370,000 active | AID 652067 | HEK293 hcDAF-12 lit1-tk-luc reporter, luminescence; 0% DMSO, 100% Δ7-dafachronic acid;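 active = activation above the mean of all tested compounds plus 3 SD, cut at about 5.5% in these data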
DAX1 inh-1 = inhibits human nuclear receptor DAX1 | P51843 | HEK293 Gal4-DAX1 luciferase reporter, luminescence | inhibition, % at 6.75 µM | 0.99% of 340,000 active | AID 504766;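 active = inhibition above the mean over all tested compounds plus 3 SD, cut at about 4.2% in these data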;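 note: inhibition shows as a rise in luminescence from relieved DAX1 repression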
Target sequence (P51843 207-470 limits assumed): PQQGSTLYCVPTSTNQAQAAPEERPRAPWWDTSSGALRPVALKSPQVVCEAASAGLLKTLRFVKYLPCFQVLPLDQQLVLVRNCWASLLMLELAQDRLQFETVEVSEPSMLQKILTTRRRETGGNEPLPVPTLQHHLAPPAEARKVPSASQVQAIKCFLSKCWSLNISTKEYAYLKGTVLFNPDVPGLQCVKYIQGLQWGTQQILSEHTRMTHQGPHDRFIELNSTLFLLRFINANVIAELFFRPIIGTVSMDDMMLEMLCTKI
hgDAF12 agonist = agonists of H. glycines DAF-12 nuclear receptor; activation, % at 6.8 µM; 1.8% of 370,000 active; HEK293 GAL4-hgDAF12 UAS-luciferase reporter, agonist luminescence; normalized to butyrate control;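 active = activation above a cutoff set at the mean of all screened compounds plus 3 SD, cut at about 10% in these data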
DAX1 inh-2 = blocks DAX1 repression of SF-1 activated StAR promoter. HEK293T StAR-luciferase reporter, SF-1/DAX-1 repression relief. inhibition, % at 6.8 µM. 1.1% of 370,000 active. AID 652010;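 active = inhibition above the mean over all tested compounds plus 3 SD, cut at about 3.6% in these data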;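 note: higher inhibition means more luminescence from relief of DAX-1 repression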
ssDAF-12 act = S. stercoralis DAF-12 activation, primary screen; HEK293 ssDAF-12/GRIP1 lit1-tk-luc reporter, luminescence; % of 3 µM dafachronic acid response; activation, % at 6.8 µM; 1% of 370,000 active; AID 652126;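 active = activation above the mean over all tested compounds plus 3 SD, cut at about 0.9% in these data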
Numbers stand for hits; n = inactive; x = no result shown.

SMILES	Wee1 stabilizer	hcDAF-12 act	DAX1 inh-1	hgDAF12 agonist	DAX1 inh-2	ssDAF-12 act
CC(C)(C)c1ccc(-c2nnc3n2N=C(c2ccc(Cl)cc2)CS3)cc1	x	n	x	n	n	n
O=C(Nc1ccc2c(c1)OCCO2)C(C1CC1)n1c(=O)c(-c2cc3ccccc3[nH]2)nc2ccccc21 (centres undefined)	x	n	x	n	n	n
Cc1ccc(O)c(/C=N/NC(=O)c2[nH]ncc2Br)c1	n	6.2	n	n	n	n
CCCCCn1cnc2sc(CC)cc2c1=O	n	n	n	12	n	n
CC(=O)c1ccc(NC(=O)C2CC(c3ccc(F)cc3)=NO2)cc1 (centres undefined)	n	n	n	n	n	n
Cc1ccc(CC2(c3ccccc3)NC(=O)NC2=O)cc1 (centres undefined)	x	n	n	n	n	n
CN(C)/C=C/C(=O)c1ccc(Cl)cc1	11	n	n	n	n	n
Nc1nc(COc2ccc3ccccc3c2)cs1	9.0	n	n	n	n	n
CC1CCCCC1NC(=O)c1cc(Cl)nc2ccccc12 (centres undefined)	x	n	n	n	n	1.4
CCCOc1cccc(C(=O)Nc2cccc3ncccc23)c1	x	n	n	n	n	n
CC(C)(C)C(=O)NC1CCCCN(Cc2ccc(Cl)cc2)C1=O (centres undefined)	x	n	x	n	n	n
Fc1ccc(-c2nc3ccc(Br)cn3c2Cc2cccc(F)c2)cc1	x	n	x	n	n	n
O=C(NCc1ccccc1)c1cnc(Cc2c[nH]c3ccccc23)c(I)c1	x	n	x	n	n	n
Cc1cc(C(=O)CSc2nc3ccccc3[nH]2)c(C)n1C	n	n	n	10.9	3.7	1.1
O=C(COc1ccccc1)OCC(=O)c1c[nH]c2ccccc12	x	n	n	n	n	n
CC(=NNc1cc(C)c2ccccc2n1)c1ccccn1	x	n	x	n	n	0.9
Cc1ccccc1/C=C/C1=NCCN1	x	n	n	n	n	1.2
CC1=CC(C)=Nc2ccccc2N1	n	5.6	n	11	n	2.1
COc1cc(Cl)c(CNC[C@H]2O[C@@H](n3cnc4c(=O)[nH]c(N)nc43)[C@H](O)[C@@H]2O)c(Cl)c1O	x	n	x	n	n	n
COc1ccc2c(c1)CC/C2=N\OC(=O)c1ccccc1C	n	n	n	n	n	2.1
O=C(OCc1nc2ccccc2s1)c1ccc([N+](=O)[O-])o1	x	x	n	x	x	x
O=C(NCC1COc2ccccc2O1)c1ccc(-n2cncn2)c([N+](=O)[O-])c1 (centres undefined)	x	n	n	n	n	n
O=C(O)c1cccc(COc2ccccc2Cl)c1	x	n	n	n	4.5	n
O=C(CCc1nc(-c2cccs2)no1)Nc1cnc2ccccc2c1	n	n	n	n	n	1.7
COc1cccc(-n2c(Cc3cc(=O)[nH]c(=O)[nH]3)nnc2SCC(=O)N2CCCCCC2)c1	n	6.3	n	n	n	n
SMILES	Wee1 stabilizer	hcDAF-12 act	DAX1 inh-1	hgDAF12 agonist	DAX1 inh-2	ssDAF-12 act
CCOc1ccc(-c2csc(NC(=O)CSC3=NC(=O)CN3C(C)=O)n2)c2ccccc12	n	n	n	11	n	n
Cc1cccc(OCCn2c(=O)sc3ccccc32)c1	n	n	n	n	n	n
CCc1ccc(C2c3[nH]c4ccccc4c3CCN2C(=O)c2ccc(=O)n(C)n2)cc1 (centres undefined)	n	n	n	n	n	n
Cn1c(NC(=O)/C=C/c2c(F)cccc2Cl)cc(=O)n(C)c1=O	n	n	x	n	n	n
COC(=O)[C@]12C[C@H](CC(=O)N3CCOCC3)C(=O)N(CCc3ccc(OC)c(OC)c3)C1=C[C@H](COCc1ccccc1)O[C@@H]2C	x	n	x	n	n	n
CN(C)CCNc1ncnc2c1ncn2[C@H]1CN(Cc2cccs2)C[C@@H](CO)O1	x	n	x	n	n	n
Cn1c(Cn2c(=O)sc3ccccc32)nnc1SCC(=O)NC1CCCC1	n	n	5.2	n	n	n
O=C(Nc1ccc(F)cc1)c1ccc2nsnc2c1	n	n	n	n	n	n
O=C1c2ccccc2-c2ccc(P(=O)(O)O)cc21	x	n	x	n	x	n
COc1ccc(NC(=O)CCN2CCN(S(=O)(=O)c3ccc(C(C)C)cc3)CC2)cc1	n	n	n	n	n	1.2
CS(=O)(=O)n1c2ccccc2c(=O)n1-c1ccccc1CCl	x	n	x	n	n	n
Cc1ccnc(N(C(=O)Nc2ccccc2)C2=NCC(C)(C)S2)c1	9.7	n	x	n	n	n
O=C(c1cc(-c2ccc3c(c2)OCO3)on1)N1CCCCC1	x	5.8	n	n	n	n
CCNS(=O)(=O)c1ccc(CCC(=O)N2CCCC2)cc1	x	n	5.1	n	n	n
COCCNC(=O)CSc1ccccc1C(=O)NCC1CCCCC1	n	n	6.6	n	n	n
O=[N+]([O-])c1ccc(NNS(=O)(=O)c2cc(Cl)ccc2Cl)nc1	x	n	n	n	n	n
Cc1ccc(Cl)cc1NC(=S)NN	n	n	x	n	n	0.9
Cc1nn(-c2ccccc2)c(Cl)c1/C=C1\C(=O)N(C)C(=S)N1C	n	n	n	n	n	n
COc1ccc(-c2cc3c(=O)n(CC(=O)NCCCN4CCC(N5CCCCC5)CC4)nc(C)n3n2)cc1	x	n	n	n	4.5	n
CC(C)CCSc1nc2ccccc2[nH]1	n	n	n	13.0	n	n
CC(C)(C)c1ccc(C(=O)N2CCC2(C)C(=O)Nc2cnc3ccccc3c2)cc1 (centres undefined)	x	n	x	n	n	n
CN(C)c1ccc(CNC(=O)C2(C)Cc3c(-c4cccc(C(F)(F)F)c4)ccnc3O2)cc1 (centres undefined)	x	n	x	n	n	n
O=C(O)[C@@H]1Cc2ccccc2N1	n	n	n	n	n	1.0
Cc1ccc(NCc2ccco2)cc1C	n	n	n	n	n	n
COc1ccc(N2CC(=O)N(c3ccccc3)C2=S)cc1	n	n	n	12	n	n
SMILES	Wee1 stabilizer	hcDAF-12 act	DAX1 inh-1	hgDAF12 agonist	DAX1 inh-2	ssDAF-12 act
COC(=O)CCN(C(=O)c1cccc(OC(C)=O)c1)c1ccccn1	n	n	4.5	n	n	n
COCC(C)NC(=O)NC(=O)c1ccc(Cl)cc1 (centres undefined)	n	n	n	n	n	1.1
CS(=O)(=O)c1ccc(C(=O)NC2CCOC2=O)cc1 (centres undefined)	n	n	n	n	n	n
CC(=O)N1c2ccccc2N=C(c2ccc(C(F)(F)F)cc2)C1C(=O)NC(C)C (centres undefined)	x	n	x	n	n	n
CC(C)(C)C(=O)Nc1nc(-c2ccc3c(c2)OCO3)cs1	n	n	n	n	n	n
COc1ccc(S(=O)(=O)c2ccc(OC)cc2)cc1	n	n	n	n	n	n
CCNc1nnc(SCC(=O)NC2CCCCCC2)s1	x	n	n	n	n	n
N#C/C(=N\Nc1ccc(S(=O)(=O)N2CCCCCC2)cc1)C(N)=S	n	n	n	n	n	n

High-throughput results as filed in PubChem.
